Targets with a hit are over-represented here; the source holds about 7,900 in all. About 0.6% of all pairs of compound and target were hits. Unmarked numbers belong to inactive results.
How the values were obtained:
Test in all cases: log2 fold change, soluble protein after heating vs DMSO (PISA); higher = thermal stabilisation; K562 cells, 10 uM, 30 min; active = over 0.2 and 3.5 SD of the protein, either way, in both replicates (recomputed)
[1] = compound: CS(=O)(=O)c1ccc(-c2cnc(N)c(C(=O)Nc3ccccc3)n2)cc1
Procedure, shortened: (§1)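 Thermal stability values are relative to control samples and come from duplicates. They are expressed as log2 fold changes. For measurement, K562 cells (2×10^6 cells/mL) received 10 μM compound for 30 min, and aliquots were heated for 3 min over 48°C-58°C, pooled, and extracted at 4°C in PBS with 0.5% NP-40. Soluble protein, the supernatant after 21,000xg for 90 min, was quantified by TMTpro 16plex LC-MS/MS with equalised channel sums.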

crizotinib = compound: C[C@@H](Oc1cc(-c2cnn(C3CCNCC3)c2)cnc1N)c1c(Cl)ccc(F)c1Cl [crizotinib]
Procedure, shortened: as §1

[2] = compound: C[C@@H]1COCCN1C2=NC(=NC(=C2)C3(CC3)S(=O)(=O)C)C4=C5C=CNC5=CC=C4
Procedure, shortened: as §1

[3] = compound: C[C@H](C1=CC=C(C=C1)C(=O)NC2=C3C=CNC3=NC=C2)N
Procedure, shortened: as §1

duvelisib = compound: C[C@H](Nc1ncnc2nc[nH]c12)c1cc2cccc(Cl)c2c(=O)n1-c1ccccc1 [duvelisib]
Procedure, shortened: as §1

gandotinib = compound: Cc1cc(Nc2cc(CN3CCOCC3)c3nc(C)c(Cc4ccc(Cl)cc4F)n3n2)n[nH]1 [gandotinib]
Procedure, shortened: as §1

tozasertib = compound: Cc1cc(Nc2cc(N3CCN(C)CC3)nc(Sc3ccc(NC(=O)C4CC4)cc3)n2)n[nH]1 [tozasertib]
Procedure, shortened: as §1

[4] = compound: Cc1cc(SCc2sc(-c3ccc(C(F)(F)F)cc3)nc2C)ccc1OCC(=O)O
Procedure, shortened: as §1

doramapimod = compound: Cc1ccc(-n2nc(C(C)(C)C)cc2NC(=O)Nc2ccc(OCCN3CCOCC3)c3ccccc23)cc1 [doramapimod]
Procedure, shortened: as §1

ispinesib = compound: Cc1ccc(C(=O)N(CCCN)[C@@H](c2nc3cc(Cl)ccc3c(=O)n2Cc2ccccc2)C(C)C)cc1 [ispinesib]
Procedure, shortened: as §1

bafetinib = compound: Cc1ccc(NC(=O)c2ccc(CN3CC[C@H](N(C)C)C3)c(C(F)(F)F)c2)cc1Nc1nccc(-c2cncnc2)n1 [bafetinib]
Procedure, shortened: as §1

[5] = compound: Cc1cccc(CC(=O)N2CCc3c2ccc(-c2cn(C)c4ncnc(N)c24)c3F)n1
Procedure, shortened: as §1

nilotinib = compound: Cc1cn(-c2cc(NC(=O)c3ccc(C)c(Nc4nccc(-c5cccnc5)n4)c3)cc(C(F)(F)F)c2)cn1 [nilotinib]
Procedure, shortened: as §1

[6] = compound: Cc1nc(Nc2n[nH]c3c2CN(C(=O)N[C@H](CN(C)C)c2ccccc2)C3(C)C)c2sccc2n1
Procedure, shortened: as §1

dasatinib = compound: Cc1nc(Nc2ncc(C(=O)Nc3c(C)cccc3Cl)s2)cc(N2CCN(CCO)CC2)n1 [dasatinib]
Procedure, shortened: as §1

[7] = compound: Cc1ncc(-c2ccnc(Nc3ccc(S(C)(=O)=O)cc3)n2)n1C(C)C
Procedure, shortened: as §1

[8] = compound: Cn1cc(-c2ccc3c(c2)CCN3C(=O)Cc2cccc(C(F)(F)F)c2)c2c(N)ncnc21
Procedure, shortened: as §1

[9] = compound: Cn1cc(-c2ccc3nnc(C(F)(F)c4ccc5ncccc5c4)n3n2)cn1
Procedure, shortened: as §1

tipifarnib = compound: Cn1cncc1[C@@](N)(c1ccc(Cl)cc1)c1ccc2c(c1)c(-c1cccc(Cl)c1)cc(=O)n2C [tipifarnib]
Procedure, shortened: as §1

mubritinib = compound: FC(F)(F)c1ccc(/C=C/c2nc(COc3ccc(CCCCn4ccnn4)cc3)co2)cc1 [mubritinib]
Procedure, shortened: as §1

Chain of UniProt P23276 (P23276 whole entry, looked up): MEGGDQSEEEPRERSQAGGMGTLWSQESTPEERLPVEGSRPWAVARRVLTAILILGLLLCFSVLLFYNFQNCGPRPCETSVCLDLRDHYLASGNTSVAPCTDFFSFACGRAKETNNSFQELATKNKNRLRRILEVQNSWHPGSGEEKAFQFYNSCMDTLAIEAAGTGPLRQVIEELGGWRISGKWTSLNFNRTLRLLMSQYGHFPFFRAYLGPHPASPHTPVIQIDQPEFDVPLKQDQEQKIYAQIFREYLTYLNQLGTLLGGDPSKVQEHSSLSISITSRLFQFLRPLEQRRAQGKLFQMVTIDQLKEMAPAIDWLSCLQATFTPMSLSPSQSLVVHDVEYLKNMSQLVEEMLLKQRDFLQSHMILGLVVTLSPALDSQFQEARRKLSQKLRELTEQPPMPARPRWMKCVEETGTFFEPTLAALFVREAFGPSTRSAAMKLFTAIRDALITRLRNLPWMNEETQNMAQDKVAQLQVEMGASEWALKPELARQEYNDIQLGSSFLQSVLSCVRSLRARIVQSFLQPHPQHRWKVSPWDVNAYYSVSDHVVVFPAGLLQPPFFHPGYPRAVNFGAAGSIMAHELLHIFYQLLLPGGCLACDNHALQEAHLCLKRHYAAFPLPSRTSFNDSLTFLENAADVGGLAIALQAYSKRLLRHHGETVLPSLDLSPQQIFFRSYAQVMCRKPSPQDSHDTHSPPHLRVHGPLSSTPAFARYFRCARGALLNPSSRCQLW
Chain of UniProt Q13123 (Q13123 whole entry, looked up): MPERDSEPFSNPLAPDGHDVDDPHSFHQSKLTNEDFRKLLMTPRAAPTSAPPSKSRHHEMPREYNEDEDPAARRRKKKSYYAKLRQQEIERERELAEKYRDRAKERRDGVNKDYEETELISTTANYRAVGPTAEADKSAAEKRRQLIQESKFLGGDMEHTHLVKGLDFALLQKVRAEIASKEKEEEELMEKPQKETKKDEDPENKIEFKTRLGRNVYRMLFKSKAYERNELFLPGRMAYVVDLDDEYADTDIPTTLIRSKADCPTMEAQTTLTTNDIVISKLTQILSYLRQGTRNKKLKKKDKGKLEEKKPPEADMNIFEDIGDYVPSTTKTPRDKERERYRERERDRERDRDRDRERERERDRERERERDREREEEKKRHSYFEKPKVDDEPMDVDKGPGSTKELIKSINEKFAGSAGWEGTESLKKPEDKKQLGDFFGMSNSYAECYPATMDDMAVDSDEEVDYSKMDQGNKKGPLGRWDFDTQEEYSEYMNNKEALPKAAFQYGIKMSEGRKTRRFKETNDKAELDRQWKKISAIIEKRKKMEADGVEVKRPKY
Chain of UniProt Q96P70 (Q96P70 whole entry, looked up): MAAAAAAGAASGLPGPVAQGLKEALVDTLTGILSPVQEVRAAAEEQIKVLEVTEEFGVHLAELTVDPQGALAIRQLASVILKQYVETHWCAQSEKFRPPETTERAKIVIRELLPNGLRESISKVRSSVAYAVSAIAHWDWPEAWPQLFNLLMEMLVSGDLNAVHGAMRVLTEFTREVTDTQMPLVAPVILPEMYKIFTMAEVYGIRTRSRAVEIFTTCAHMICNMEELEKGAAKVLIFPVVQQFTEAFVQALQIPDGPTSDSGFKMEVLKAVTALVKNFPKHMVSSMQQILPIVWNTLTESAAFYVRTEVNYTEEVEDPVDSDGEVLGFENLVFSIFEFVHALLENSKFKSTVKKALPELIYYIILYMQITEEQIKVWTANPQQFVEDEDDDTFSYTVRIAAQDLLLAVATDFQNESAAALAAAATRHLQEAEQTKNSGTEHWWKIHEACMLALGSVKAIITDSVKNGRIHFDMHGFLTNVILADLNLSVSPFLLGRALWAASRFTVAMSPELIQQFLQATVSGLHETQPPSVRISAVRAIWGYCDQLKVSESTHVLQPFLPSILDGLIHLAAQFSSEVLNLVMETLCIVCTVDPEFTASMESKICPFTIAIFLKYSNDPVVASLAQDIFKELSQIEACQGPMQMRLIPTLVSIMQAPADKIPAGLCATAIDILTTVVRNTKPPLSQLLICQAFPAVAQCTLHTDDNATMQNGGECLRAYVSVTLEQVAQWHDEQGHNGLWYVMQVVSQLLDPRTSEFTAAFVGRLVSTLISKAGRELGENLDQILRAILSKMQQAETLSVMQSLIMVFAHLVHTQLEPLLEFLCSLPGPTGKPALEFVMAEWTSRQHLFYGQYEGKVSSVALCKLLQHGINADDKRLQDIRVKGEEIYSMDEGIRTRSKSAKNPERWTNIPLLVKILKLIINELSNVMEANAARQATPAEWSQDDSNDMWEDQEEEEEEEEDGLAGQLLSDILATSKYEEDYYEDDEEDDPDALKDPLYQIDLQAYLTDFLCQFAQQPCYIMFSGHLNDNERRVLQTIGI
Chain of UniProt O00629 (O00629 whole entry, looked up): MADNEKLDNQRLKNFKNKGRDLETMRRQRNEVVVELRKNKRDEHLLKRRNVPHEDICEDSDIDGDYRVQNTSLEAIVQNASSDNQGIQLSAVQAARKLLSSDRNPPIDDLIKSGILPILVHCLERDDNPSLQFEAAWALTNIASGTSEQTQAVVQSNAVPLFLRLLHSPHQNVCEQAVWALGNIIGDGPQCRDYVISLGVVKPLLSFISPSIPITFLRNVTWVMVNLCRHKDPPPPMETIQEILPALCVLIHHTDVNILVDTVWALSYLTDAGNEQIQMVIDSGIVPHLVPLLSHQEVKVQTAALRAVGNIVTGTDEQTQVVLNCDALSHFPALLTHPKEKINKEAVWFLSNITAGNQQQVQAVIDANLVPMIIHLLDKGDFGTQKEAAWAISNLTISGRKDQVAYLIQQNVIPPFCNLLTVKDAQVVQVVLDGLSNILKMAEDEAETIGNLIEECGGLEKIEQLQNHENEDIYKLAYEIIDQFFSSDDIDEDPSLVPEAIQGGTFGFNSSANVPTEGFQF
Chain of UniProt Q68DH5 (Q68DH5 whole entry, looked up): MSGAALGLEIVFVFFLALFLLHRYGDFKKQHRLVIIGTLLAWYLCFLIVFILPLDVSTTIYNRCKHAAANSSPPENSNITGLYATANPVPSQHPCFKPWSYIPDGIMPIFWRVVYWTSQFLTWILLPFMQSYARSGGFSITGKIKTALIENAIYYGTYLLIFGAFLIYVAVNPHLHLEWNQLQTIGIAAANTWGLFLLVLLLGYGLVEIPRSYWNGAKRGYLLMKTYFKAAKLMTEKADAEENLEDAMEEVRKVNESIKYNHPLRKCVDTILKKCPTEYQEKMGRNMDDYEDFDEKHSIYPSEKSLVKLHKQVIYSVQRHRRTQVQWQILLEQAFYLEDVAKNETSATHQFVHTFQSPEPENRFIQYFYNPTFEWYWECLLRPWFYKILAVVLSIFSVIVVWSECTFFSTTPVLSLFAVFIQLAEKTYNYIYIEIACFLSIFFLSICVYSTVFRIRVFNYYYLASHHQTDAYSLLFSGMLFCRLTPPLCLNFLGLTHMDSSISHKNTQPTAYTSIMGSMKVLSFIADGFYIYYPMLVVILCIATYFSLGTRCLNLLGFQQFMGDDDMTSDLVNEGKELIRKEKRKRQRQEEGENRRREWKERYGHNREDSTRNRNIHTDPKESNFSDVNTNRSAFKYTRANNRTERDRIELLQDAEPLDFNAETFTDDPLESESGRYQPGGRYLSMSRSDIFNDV
Chain of UniProt Q14145 (Q14145 whole entry, looked up): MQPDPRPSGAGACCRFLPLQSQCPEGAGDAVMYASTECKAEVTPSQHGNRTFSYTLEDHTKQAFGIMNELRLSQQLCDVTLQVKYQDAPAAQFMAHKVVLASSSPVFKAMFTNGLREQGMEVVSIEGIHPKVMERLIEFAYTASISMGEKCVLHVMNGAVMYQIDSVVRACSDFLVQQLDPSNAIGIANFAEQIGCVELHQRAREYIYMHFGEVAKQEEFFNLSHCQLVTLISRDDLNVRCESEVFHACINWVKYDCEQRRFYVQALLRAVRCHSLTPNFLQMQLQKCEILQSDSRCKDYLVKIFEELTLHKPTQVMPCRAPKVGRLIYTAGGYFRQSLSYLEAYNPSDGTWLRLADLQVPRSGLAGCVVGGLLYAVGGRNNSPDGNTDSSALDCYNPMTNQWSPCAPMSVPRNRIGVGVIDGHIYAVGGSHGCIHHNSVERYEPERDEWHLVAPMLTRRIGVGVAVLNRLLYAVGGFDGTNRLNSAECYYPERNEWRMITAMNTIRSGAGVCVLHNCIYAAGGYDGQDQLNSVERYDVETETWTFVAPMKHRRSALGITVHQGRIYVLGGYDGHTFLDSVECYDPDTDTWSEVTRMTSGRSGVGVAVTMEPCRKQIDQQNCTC
Chain of UniProt Q9Y383 (Q9Y383 whole entry, looked up): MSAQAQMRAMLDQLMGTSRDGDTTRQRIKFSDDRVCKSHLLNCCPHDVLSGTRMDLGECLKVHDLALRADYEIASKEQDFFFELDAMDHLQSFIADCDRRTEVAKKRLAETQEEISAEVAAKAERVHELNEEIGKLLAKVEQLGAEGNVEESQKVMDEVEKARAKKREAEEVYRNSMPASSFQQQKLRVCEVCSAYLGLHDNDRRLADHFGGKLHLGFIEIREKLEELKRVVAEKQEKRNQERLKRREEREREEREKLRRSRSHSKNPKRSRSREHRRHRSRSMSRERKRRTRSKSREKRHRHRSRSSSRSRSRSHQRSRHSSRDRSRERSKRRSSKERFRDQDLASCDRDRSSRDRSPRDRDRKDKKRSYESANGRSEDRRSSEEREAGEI
Chain of UniProt Q07820 (Q07820 whole entry, looked up): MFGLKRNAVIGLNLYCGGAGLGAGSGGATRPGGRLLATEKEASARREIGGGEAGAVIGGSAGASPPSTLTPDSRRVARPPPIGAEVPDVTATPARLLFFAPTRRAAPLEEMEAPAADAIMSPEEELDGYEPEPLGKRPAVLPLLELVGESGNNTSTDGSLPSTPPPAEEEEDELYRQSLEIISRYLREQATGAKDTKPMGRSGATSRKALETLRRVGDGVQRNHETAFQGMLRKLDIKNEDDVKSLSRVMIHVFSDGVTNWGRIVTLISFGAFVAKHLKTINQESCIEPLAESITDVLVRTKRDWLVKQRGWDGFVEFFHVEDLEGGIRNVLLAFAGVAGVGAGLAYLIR

| Target | log2 fold change [1] | log2 fold change (crizotinib) | log2 fold change [2] | log2 fold change [3] | log2 fold change (duvelisib) | log2 fold change (gandotinib) | log2 fold change (tozasertib) | log2 fold change [4] | log2 fold change (doramapimod) | log2 fold change (ispinesib) | log2 fold change (bafetinib) | log2 fold change [5] | log2 fold change (nilotinib) | log2 fold change [6] | log2 fold change (dasatinib) | log2 fold change [7] | log2 fold change [8] | log2 fold change [9] | log2 fold change (tipifarnib) | log2 fold change (mubritinib) |
| --- | --- | --- | --- | --- | --- | --- | --- | --- | --- | --- | --- | --- | --- | --- | --- | --- | --- | --- | --- | --- |
| KIF21A isoform 4 (UniProt Q7Z4S6) | 0.092 | -0.039 | 0.027 | 0.207 | 0.055 | -0.001 | 0.021 | 0.044 | 0.047 | -0.153 | 0.051 | 0.079 | -0.104 | 0.083 | -0.193 | 0.037 | -0.066 | -0.073 | -0.039 | 0.11 |
| KEAP1 (UniProt Q14145) | 0.011 | -0.077 | -0.095 | 0.111 | 0.008 | -0.176 | 0.077 | 0.049 | 0.089 | -0.102 | -0.057 | 0.032 | -0.108 | -0.108 | -0.027 | 0.021 | -0.085 | -0.07 | -0.047 | 0.037 |
| LMF2 (UniProt Q9BU23) | 0.039 | 0.016 | -0.05 | 0.053 | 0.002 | 0.023 | 0.088 | 0.023 | 0.046 | -0.075 | -0.068 | 0.024 | 0.047 | -0.014 | 0.033 | 0.026 | 0.021 | 0.022 | 0.019 | 0.052 |
| KEL (UniProt P23276) | 0.002 | 0.084 | -0.048 | -0.07 | 0.015 | -0.341 | -0.01 | 0.019 | 0.028 | 0.047 | -0.027 | -0.002 | 0.017 | -0.032 | -0.019 | 0.004 | 0.083 | 0.003 | 0.031 | -0.591 (active) |
| KPNA4 (UniProt O00629) | 0.004 | -0.003 | 0.024 | -0.073 | 0.03 | -0.032 | -0.014 | 0.014 | -0.046 | 0.037 | -0.111 | 0.021 | 0.04 | -0.155 | -0.017 | -0.033 | 0.021 | 0.032 | -0.004 | 0.093 |
| KNTC1 (UniProt P50748) | 0.038 | -0.178 | -0.002 | 0.045 | 0.061 | -0.162 | 0.014 | 0.012 | -0.01 | -0.086 | -0.013 | 0.043 | -0.064 | -0.026 | -0.047 | 0.042 | -0.073 | 0 | -0.108 | 0.004 |
| LUC7L2 (UniProt Q9Y383) | -0.083 | 0.02 | 0.053 | -0.439 (active) | -0.002 | 0.031 | 0.065 | 0.03 | -0.03 | 0.111 | 0.035 | 0.002 | 0.059 | -2.75 (active) | -0.01 | -0.007 | -0.033 | -0.059 | 0.049 | -0.07 |
| IK (UniProt Q13123) | -0.041 | 0.021 | -0.037 | 0.186 | 0.034 | 0.022 | 0.05 | -0.007 | 0.016 | 0.065 | 0.013 | -0.01 | -0.062 | -0.067 | -0.025 | 0.037 | -0.007 | -0.109 | 0.003 | -0.067 |
| LMBRD2 (UniProt Q68DH5) | 0.034 | -0.156 | -0.042 | -0.152 | 0.001 | -0.049 | -0.016 | -0.065 | 0.011 | -0.328 (active) | -0.142 | -0.006 | -0.048 | 0.041 | 0.019 | -0.028 | -0.03 | 0.043 | 0.189 | -0.007 |
| MED1 (UniProt Q15648) | 0.011 | 0.014 | 0.043 | 0.04 | -0.044 | -0.025 | -0.031 | -0.05 | 0.11 | -0.078 | 0.016 | -0.018 | 0.057 | 0 | 0.037 | -0.217 (active) | -0.064 | -0.089 | 0.069 | 0.004 |
| IPO9 (UniProt Q96P70) | -0.04 | -0.031 | 0.051 | -0.042 | 0.007 | -0.146 | 0.143 | 0.041 | 0.008 | 0.062 | 0.019 | 0.031 | -0.016 | -0.06 | 0.04 | 0.011 | -0.069 | -0.06 | -0.084 | -0.005 |
| KRAS isoform 2 (UniProt P01116) | 0.03 | 0.024 | -0.016 | 0.019 | -0.084 | -0.05 | -0.079 | -0.018 | -0.019 | -0.09 | 0.008 | -0.115 | -0.123 | 0.074 | -0.018 | -0.041 | 0.064 | -0.08 | 0.087 | 0.041 |
| LRBA, A0A494BZW2 | 0.013 | -0.053 | 0.114 | 0.104 | -0.057 | 0.041 | -0.055 | -0.004 | 0.036 | -0.182 | -0.041 | 0.044 | 0.019 | -0.016 | -0.144 | 0.053 | -0.076 | 0.123 | -0.26 | -0.03 |
| IMMT isoform 2 (UniProt Q16891) | -0.042 | -0.152 | 0.046 | -0.115 | -0.003 | -0.075 | -0.019 | -0.087 | -0.034 | -0.031 | -0.081 | 0.11 | -0.007 | -0.002 | 0.144 | -0.022 | -0.037 | 0.037 | 0.065 | 0.066 |
| MCL1 (UniProt Q07820) | -0.079 | 0.043 | -0.158 | -0.006 | 0.052 | 0.042 | -0.056 | 0.01 | 0.109 | -0.441 | -0.181 | -0.017 | 0.015 | -0.053 | 0.068 | -0.079 | -0.021 | -0.158 | 0.109 | 0.001 |
| IGFBP2 (UniProt P18065) | -0.205 | -0.297 | -0.051 | -0.189 | 0.173 | -0.475 | -0.083 | 0.026 | -0.305 | -0.482 | -0.512 | 0.026 | -0.034 | 0.142 | -0.1 | 0.17 | 0.17 | -0.095 | -0.1 | -0.135 |
